This passage reports growth results from PubChem BioAssay (NCI).

The panel holds about 83,000 compounds, 20% with a hit somewhere; the sample as a whole holds those more often.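 The endpoint reported here, percent growth, reads 100 for growth as untreated, 0 for no net growth and -100 for all cells dead.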 A number with no mark means an inactive call. Calls of active or inactive are those of the source.

This experiment relates to IGROV1 ovarian. The experiment is described as follows: NCI-60 one-dose screen, 48 h (100 = growth as untreated, 0 = no growth, -100 = all killed). Conditions: 10 µM unless noted. How it is done:
Growth inhibition of the IGROV1 human tumor cell line is measured as a screen for anti-cancer activity. Cells are grown in 96 well plates and exposed to the test compound for 48 hours. Compounds are tested at a single concentration, which is 10^-5 M for most compounds. The reported endpoint is percent growth (GI% or GIPRCNT), where numbers from 0 - 100% represent growth inhibition, and numbers from -100% - 0 represent cell death. For example, a value of 40 represents 60% growth inhibition. A value of 0 means no net growth occurred over the course of the experiment. A value of -40 indicates 40% of cells at the beginning of the experiment died by the end of the experiment. A value of -100 means all cells are dead at the end of the experiment.
NCI-60 Human Tumor Cell Lines Screen was performed using the standard one-dose NCI protocol, which is described in more detail at https://dtp.cancer.gov/discovery_development/nci-60/default.htm.
Compounds with GIPRCNT values below 10 were considered active. Activity score was based on GIPRCNT using the following formula: […]
Score is 0 for GIPRCNT values of 100 or above, 50 for GIPRCNT values of 0, and 100 for GIPRCNT values of -100.
In the case of `COc1cc(/C=C2\CCCC3=C2N=C2SC(C)=NN2C3c2cc(OC)c(OC)c(OC)c2)cc(OC)c1OC` (stereo not given), the growth was 24.4%. Then `COc1ccc(C(=O)/C=C/c2cc(C(=O)c3cc(OC)c(OC)c(OC)c3)ccc2OC)cc1`, with 62.2%; and `O=C(/C=C/c1ccccc1)n1c(-c2ccc(Cl)cc2)nc2ccccc21`, with 10.4%; and `CC(C)CCC[C@@H](C)[C@H]1CC[C@H]2[C@@H]3CC[C@H]4C/C(=N/O)CC[C@]4(C)[C@H]3CC[C@]12C`, with 111%. Consider `CC(C)(C)c1cc(-c2nc3ccc(N4CCN(CCO)CC4)cc3[nH]2)cc(C(C)(C)C)c1O`, for which the growth is 82.7%. Then `Nc1cccc2c1CN(C1CCC(=O)NC1=O)C2=O` (stereo not given), with 29.8%; and `CCOc1ccc(/C=C/C=N/NC(N)=S)cc1`, with 53.5%; and `COc1ncc(-c2ccc3ncnc(Nc4cccc(Cl)c4)c3c2)cc1NS(=O)(=O)C1CC1`, with -38.6% (active). Take `Cc1cc(Cl)ccc1OC(C)C(=O)Nc1nnc(C2CC2)s1` (stereo not given): the growth was -51.7% (active).

Regarding `COc1cccc(C2CC(=O)Nc3c2c(C)nn3-c2nc3ccccc3[nH]2)c1OC` (stereo not given), the growth was 3.88% (active). On to `COc1ccc(C(=O)c2cc(OC)c(OC)c(OC)c2)cc1/C=C/C(=O)c1ccc2c(c1)OCO2`, for which the growth was 16.9%.

For the molecule `COC(=O)C(CC(=O)c1ccc(-c2ccccc2)cc1)c1ccccc1` (stereo not given), the growth was 64.7%.

For the molecule `Clc1ccc2c(c1)NC1(CCSc3ccccc31)n1nccc1-2` (stereo not given), the growth is 102%. With `CCC1=C[C@@H]2CN(C1)Cc1c([nH]c3ccccc13)[C@@](C(=O)OC)(c1cc3c(cc1OC)N(C=O)[C@H]1[C@@](O)(C(=O)OC)[C@H](OC(C)=O)[C@]4(CC)[C@@H]5C[C@@H]5CN5CC[C@]31[C@@H]54)C2`, the growth was 30.8%. With `COc1ccc(C(=O)c2cc(OC)c(OC)c(OC)c2)cc1/C=C/C(=O)c1ccc(O)cc1`, the growth is 45.9%.

With `C#CCN1C(=O)/C(=c2\sc3n(c2=O)C2C(NN=3)N(CC)C(=O)N2CC)c2ccccc21` (stereo not given), the growth was 27.6%. The value for `COc1ccc(/C=c2\sc3n(c2=O)C2C(NN=3)N(C)C(=O)N2C)cc1` (stereo not given) was 40%; that for `COc1ccc(C(=O)/C=C/c2ccc(/C=C/c3cc(OC)c(OC)c(OC)c3)cc2)cc1` was 6.66% (active). Consider `COc1cc2nc(SCc3cc(OC)c(OC)c(OC)c3)n(Cc3ccccc3)c(=O)c2cc1OC`, for which the growth was 39.2%. Regarding `Cc1cc2c(C(C)C)c(O)c(O)c(C=NCCCCC(=O)O)c2c(O)c1-c1c(C)cc2c(C(C)C)c(O)c(O)c(C=NCCCCC(=O)O)c2c1O`, the growth is 41.7%.

On to `CC/C=C\C[C@H](O)C/C=C1/C(=O)C(Cl)=C[C@@H]1C/C=C\CCCC(=O)OC`, for which the growth is -12.6% (active). As for `COc1ccc(N=C2NN=C(c3ccc(F)cc3)CS2)cc1OC`, the growth is -11.7% (active). For the molecule `C=CCn1c(C)nc2ccc(Nc3nc(Nc4ccc(F)cc4)nc4ccccc34)cc21`, the growth is 51.1%.

With `O=C(Nc1ccc(Br)c(Cl)c1)c1cc(F)ccc1O`, the growth was 16.2%.

On to `CCCCC(N)(C(=O)O)C1CCCC1` (stereo not given), for which the growth is 110%. Regarding `Cc1nn(-c2ccc(Cl)cc2)c(=O)n1CCOc1ccccc1Cl`, the growth was 117%. Then `C=CC(=O)N[C@H](/C=C/C(=O)OCC)Cc1ccc(-c2cc(Cl)cc(Cl)c2)cc1`, with 93%; and `O=C1c2ccccc2C(=O)c2c(N=Nc3sc(=O)[nH]c3S)cccc21`, with 94.1%.

Turning to `CCOC(=O)C1=C(C)NC(=O)NC1c1ccc(OCC(=O)N/N=C/c2ccc(Cl)cc2)cc1` (stereo not given), the growth is 94.9%.

Take `O=S(=O)(NCCNc1cc(-c2cn(-c3ccccc3)nc2-c2ccccc2)ccn1)c1cccc2ccccc12`: the growth is 63.1%. Take `NS(=O)(=O)c1ccc(CN2C(=O)c3cccc4cccc(c34)C2=O)cc1`: the growth was 105%. As to `COc1cc(C(=O)/C=C/c2cc(C(=O)c3cc(OC)c(OC)c(OC)c3)ccc2OC)ccc1N`, the growth was -12.7% (active). Take `CCCCCc1c(C)[nH]c(/C=c2\[nH]/c(=C3/C=c4ccccc4=N3)cc2OC)c1C`: the growth is -4.01% (active).

In the case of `C[C@]12CC[C@@H]3c4cc(O)c(O)cc4CC[C@H]3[C@@H]1CC[C@@H]2O`, the growth was 60.2%. Then `O=c1oc2cc(OS(=O)(=O)c3ccccc3)c(Cl)cc2c2c1CCCCCC2`, with 84.3%. Turning to `O=C(c1c[nH]c2ccccc12)C(Sc1nc2ccccc2c(=O)[nH]1)c1ccccc1` (stereo not given), the growth was 19.1%. Regarding `CCSc1nnc(NC(=O)COc2ccc(Cl)cc2C)s1`, the growth was -17.9% (active). Then `Nc1c(C(=O)Nc2cccc(Cl)c2Cl)sc2nc3c(cc12)C(=O)CCC3`, with 72.8%; and `CC(=O)C1CCC(C)=CC1=O` (stereo not given), with 102%; and `CC1Cc2c(N(C)C)ncnc2N(C)c2ccc(Cl)cc21` (stereo not given), with 57.5%.
